This is an account of results in PubChem BioAssay (Tox21).

Inconclusive results are not listed. Unmarked numbers belong to inactive results. Calls of active or inactive are those of the source. Calls come from the whole dose curve; as a rule, active = well fitted curve in the direction sought with a large enough effect in the repeat runs; inconclusive = weak or mixed curves; inactive = no such curve, though single readings can be large; an effect the other way counts as inactive or inconclusive.
% is set by controls: 0 for no effect and ±100 for the full control effect; potency is the fitted concentration of half-maximal effect.

Nuclear receptor subfamily 1 group I member 2 (Homo sapiens), sequence (O75469 whole entry, looked up): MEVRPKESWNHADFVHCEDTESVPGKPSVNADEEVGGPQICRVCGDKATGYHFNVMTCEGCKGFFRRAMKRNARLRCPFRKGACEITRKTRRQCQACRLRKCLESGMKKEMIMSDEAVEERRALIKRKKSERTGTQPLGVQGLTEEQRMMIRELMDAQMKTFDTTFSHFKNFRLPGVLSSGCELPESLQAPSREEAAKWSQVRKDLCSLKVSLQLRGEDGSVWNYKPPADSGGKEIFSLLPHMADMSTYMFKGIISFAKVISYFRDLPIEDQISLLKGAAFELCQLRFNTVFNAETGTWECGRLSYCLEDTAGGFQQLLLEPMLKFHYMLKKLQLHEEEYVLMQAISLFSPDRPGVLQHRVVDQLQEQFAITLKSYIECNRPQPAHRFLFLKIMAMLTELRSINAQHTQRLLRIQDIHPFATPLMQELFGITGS

Test system in the first assay: not listed separately
Put plainly: Caspase-3/7 induction in HepG2 cells by small molecules, qHTS cell viability counter screen (AID 1346981). Note: nearly all actives have a fitted effect of over 30% in size. Conditions: CellTiter-Fluor fluorescence, 17 h; series mostly up to 92.4 µM; activity change, negative = cytotoxicity: at the top concentration. Put shortly: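 Treatment of HepG2 cells with DMSO-delivered compounds ran 16 hr at 37 C following a 5-hr pre-incubation of 2,000 cells/well. CellTiter-Fluor fluorescence, read after 1 hr, served as the viability measure in a qHTS format.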
In general terms: In qHTS, concentration-response curves come from the screen itself.
As to `Cc1ccccc1N=C(N)N=C(N)N`, the “activity change, negative = cytotoxicity” value is 7.62%.
On the same count and under the same terms, with `CCCC(=O)O[C@]1(C(=O)CC)CC[C@H]2[C@@H]3CCC4=CC(=O)CC[C@]4(C)[C@H]3[C@@H](O)C[C@@]21C` the figure was -4.16% [at 42.5 µM]; with `CCO[Si](OCC)(OCC)c1ccccc1`, 4.79%; with `Cc1cccc(C)c1NC(=O)CC12CCCN1CCC2`, 5.35% [at 42.5 µM].
Same read-out and setting: with `O=S(=O)(O)c1cc(O)c(O)c(S(=O)(=O)O)c1` the figure was 7.02%; with `CC(C)C1CCC(O)CC1` (stereo not given), 1.37%.
Consider `CC1=NN(c2cc(S(=O)(=O)O)ccc2Cl)C(=O)C1N=Nc1ccccc1` (stereo not given), for which the Potency was 54.5 µM (active).
Take `CC12CCC(C(=O)C1=O)C2(C)C` (stereo not given): the “activity change, negative = cytotoxicity” value is 2.93%.
With `C=CN1CCCCCC1=O`, the “activity change, negative = cytotoxicity” value was 3.18%.
The same measure, in the same setting: with `CCCCCCCCCCCCCCCCCCO` the figure was 8% [at 42.5 µM]; with `CC(C)C(=O)OC(=O)C(C)C`, -19.4%.
For `[O-][n+]1cccc(CO)c1`, the “activity change, negative = cytotoxicity” value was 4.66% [at 42.5 µM].
The same measure, in the same setting: with `CCCCCC(=O)OCCc1ccccc1` the figure was 2.42%; with `CC(=O)NC(=O)c1ccccc1O`, 6.41% [at 42.5 µM]; with `COc1cc(C(=O)OC(COCCC(C)C)CN2CCOCC2)cc(OC)c1OC` (stereo not given), -0.141% [at 42.5 µM].
On the same count and under the same terms, the value for `CO[Si](C)(OC)c1ccccc1` was 3.18%.
In the case of `C=COC(=O)C(C)(CC)CCC(C)C` (stereo not given), the “activity change, negative = cytotoxicity” value was 2.7%.
Still for that read-out and setting: with `C=C[Si](OC(C)=O)(OC(C)=O)OC(C)=O` the figure was 1.38%; with `COc1c(N2CCNC(C)C2)c(F)cc2c(=O)c(C(=O)O)cn(C3CC3)c12` (stereo not given), -2.59% [at 42.5 µM]; with `CC1(C)OC[C@@H](COC(=O)CCc2ccc(OC[C@@H](O)CNCCNC(=O)N3CCOCC3)cc2)O1`, -8.23% [at 42.5 µM].
Turning to `C=CC(C)(CCC=C(C)C)OC(=O)CC` (stereo not given), the “activity change, negative = cytotoxicity” value is -2.48%.
Same read-out and setting: the value for `c1ccc(Cc2ccccc2)cc1` was 4.93%; that for `CC(C)(C#N)Nc1nc(Cl)nc(NC2CC2)n1` was -0.711%; that for `C=C(C)C(=O)OCC1CCCO1` (stereo not given) was 0.279%.
Same read-out and setting: the value for `CC(=O)Nc1ccc(OCC(O)CNC(C)C)cc1` (stereo not given) was 6.92% [at 42.5 µM]; that for `CN(C)[C@@H]1C(=O)C(C(=O)NCN2CCCC2)=C(O)[C@@]2(O)C(=O)C3=C(O)c4c(O)cccc4[C@@](C)(O)C3C[C@@H]12` (stereo not given in full) was -0.632% [at 42.5 µM]; that for `COc1cc(C(=O)NCc2ccc(OCCN(C)C)cc2)cc(OC)c1OC` was -2.25% [at 42.5 µM].
With `CCCC(C)C(=O)OCC` (stereo not given), the “activity change, negative = cytotoxicity” value is 1.21%.
Consider `CCCCOC(=O)CCC(C)=O`, for which the “activity change, negative = cytotoxicity” value is -2.46%.
Still for that read-out and setting: the value for `CC(C#N)(CCC(=O)O)N=NC(C)(C#N)CCC(=O)O` (stereo not given) was 0.45%; that for `O=S(=O)(O)c1cccc2ccccc12` was 0.707%; that for `CN(C)C(=O)Oc1cccc([N+](C)(C)C)c1` was 5.7% [at 42.5 µM].
Still for that read-out and setting: with `CC(=O)N[C@H]1[C@H]([C@H](O)[C@H](O)CO)OC(C(=O)O)=C[C@@H]1N=C(N)N` the figure was 0.139% [at 42.5 µM].
Same read-out and setting: with `CCN[C@@H]1C[C@H](N)[C@@H](OC2OC(CN)=CCC2N)[C@H](O)[C@H]1O[C@H]1OC[C@](C)(O)[C@H](NC)[C@H]1O` (stereo not given in full) the figure was 3.51% [at 0.349 µM]; with `C=CC(=O)OCCCl`, 8.72%.
Consider `CCCc1nn(C)c2c(=O)[nH]c(-c3cc(S(=O)(=O)N4CCN(C)CC4)ccc3OCC)nc12`, for which the “activity change, negative = cytotoxicity” value is -7.15% [at 42.5 µM].
Turning to `C[N+]12CCC(CC1)C(OC(=O)C(O)(c1ccccc1)c1ccccc1)C2` (stereo not given), the “activity change, negative = cytotoxicity” value is -2.66% [at 42.5 µM].

A further assay addresses Nuclear receptor subfamily 1 group I member 2 (Homo sapiens) (UniProt O75469). Put plainly: Human pregnane X receptor (PXR) small molecule agonists, qHTS assay (AID 1346982). Note: nearly all actives have a fitted effect of over 35% in size. Conditions: PXR-Luc HepG2, CYP3A4 luciferase reporter, 24 h; series mostly up to 92.4 µM; activation: at the top concentration. Put shortly: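 Stable HepG2 line reporting PXR-mediated CYP3A4 expression via luciferase. Treatment: 24 hr with compounds in DMSO at 37 C. Detection: ONE-Glo luminescence.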
Take `Cc1ccccc1N=C(N)N=C(N)N`: the “activation” value is 12%.
Consider `FB(F)F`, for which the “activation” value was 3.98%.
Take `CCCC(=O)O[C@]1(C(=O)CC)CC[C@H]2[C@@H]3CCC4=CC(=O)CC[C@]4(C)[C@H]3[C@@H](O)C[C@@]21C`: the Potency is 3.76 µM (active).
On to `CCO[Si](OCC)(OCC)c1ccccc1`, for which the “activation” value is 4.95%.
For `Cc1cccc(C)c1NC(=O)CC12CCCN1CCC2`, the “activation” value is -3.18% [at 42.5 µM].
Regarding `O=S(=O)(O)c1cc(O)c(O)c(S(=O)(=O)O)c1`, the “activation” value was 11%.
Regarding `CC(C)C1CCC(O)CC1` (stereo not given), the “activation” value was 2.64%.
Still for that read-out and setting: the value for `CC12CCC(C(=O)C1=O)C2(C)C` (stereo not given) was 7.61%; that for `C=CN1CCCCCC1=O` was 7.55%.
On the same count and under the same terms, the value for `CCCCCCCCCCCCCCCCCCO` was -9.36% [at 42.5 µM]; that for `CC(C)C(=O)OC(=O)C(C)C` was -1.78%.
Consider `[O-][n+]1cccc(CO)c1`, for which the “activation” value is -4.2% [at 42.5 µM].
Turning to `CCCCCC(=O)OCCc1ccccc1`, the “activation” value was 10.7%.
Consider `CC(=O)NC(=O)c1ccccc1O`, for which the “activation” value was -3.57% [at 42.5 µM].
Take `CO[Si](C)(OC)c1ccccc1`: the Potency is 30.6 µM (active).
Take `C=COC(=O)C(C)(CC)CCC(C)C` (stereo not given): the “activation” value is 7.39%.
Same read-out and setting: with `C=C[Si](OC(C)=O)(OC(C)=O)OC(C)=O` the figure was 24.5%.
The same measure, in the same setting: the value for `COc1c(N2CCNC(C)C2)c(F)cc2c(=O)c(C(=O)O)cn(C3CC3)c12` (stereo not given) was -15.7% [at 42.5 µM]; that for `CC1(C)OC[C@@H](COC(=O)CCc2ccc(OC[C@@H](O)CNCCNC(=O)N3CCOCC3)cc2)O1` was 3.88% [at 42.5 µM].
Turning to `C=CC(C)(CCC=C(C)C)OC(=O)CC` (stereo not given), the “activation” value was 11.9%.
With `c1ccc(Cc2ccccc2)cc1`, the “activation” value is -5.89%.
For the molecule `CC(C)(C#N)Nc1nc(Cl)nc(NC2CC2)n1`, the Potency is 27.3 µM (active).
Turning to `CC(=O)Nc1ccc(OCC(O)CNC(C)C)cc1` (stereo not given), the “activation” value is -5.42% [at 42.5 µM].
Still for that read-out and setting: with `CN(C)[C@@H]1C(=O)C(C(=O)NCN2CCCC2)=C(O)[C@@]2(O)C(=O)C3=C(O)c4c(O)cccc4[C@@](C)(O)C3C[C@@H]12` (stereo not given in full) the figure was -4.28% [at 42.5 µM]; with `COc1cc(C(=O)NCc2ccc(OCCN(C)C)cc2)cc(OC)c1OC`, 14.5% [at 42.5 µM].
Same read-out and setting: with `CCCC(C)C(=O)OCC` (stereo not given) the figure was -2.29%; with `CCCCOC(=O)CCC(C)=O`, 3.36%.
On the same count and under the same terms, the value for `O=S(=O)(O)c1cccc2ccccc12` was 9.68%.
Turning to `CN(C)C(=O)Oc1cccc([N+](C)(C)C)c1`, the “activation” value was -15.7% [at 42.5 µM].
Turning to `CC(=O)N[C@H]1[C@H]([C@H](O)[C@H](O)CO)OC(C(=O)O)=C[C@@H]1N=C(N)N`, the “activation” value is -4.54% [at 42.5 µM].
Take `CCN[C@@H]1C[C@H](N)[C@@H](OC2OC(CN)=CCC2N)[C@H](O)[C@H]1O[C@H]1OC[C@](C)(O)[C@H](NC)[C@H]1O` (stereo not given in full): the activation was -3.06% [at 0.349 µM].
On the same count and under the same terms, the value for `C=CC(=O)OCCCl` was -6.95%; that for `C[N+]12CCC(CC1)C(OC(=O)C(O)(c1ccccc1)c1ccccc1)C2` (stereo not given) was -17.2% [at 42.5 µM].
